RORg inh – inhibitors of mouse ROR gamma transcriptional activity | P51450 | Drosophila S2 Gal4-RORgamma UAS-luciferase reporter, 20 h | Potency, µM (doses to about 53.6 µM), inactives show top-dose activity change, negative = inhibition, actives largely listed as inhibitors | 310,000 tested, 5.4% active; note: potency is the fitted concentration of half-maximal effect; nearly all actives have a fitted effect of over 60% in size
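ROR gamma transcriptional activity was tracked as Gal4-UAS luciferase output in stably transfected Drosophila Schneider cells, with compound added 1 hr before 700 uM copper sulfate induction and a 20 hr ambient-temperature incubation.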
Coupling enz – inhibits coupling enzyme system, counter-screen for aldolase hits. coupling enzyme system counterscreen, AmpLite Red fluorescence. activity change, negative = inhibition, % at 58.2 µM, hits read low. 290,000 tested, 0.67% active. AID 2472; in the data active = activity change below about -30%
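Coupling enzymes only (glyceraldehyde-3-phosphate) + compound, at 57.5 uM final, 10 min RT; add substrate/coupling/AmpLite Red mix, 20 min RT; fluorescence ex 525/em 598 nm. Actives flag coupling-system interference.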
Gal4-VP16 FLuc – inhibits Gal4-VP16 luciferase reporter, ROR gamma counter-screen; 310,000 tested, 3.5% active; AID 2546; Potency, µM (titrated, usually from 53.6 µM), inactives show top-dose activity, negative = inhibition, most hits filed as inhibitors; Drosophila S2 Gal4-VP16 UAS-luciferase, luminescence, 20 h;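 note: Gal4-VP16 expression switched on by copper sulfate through the metallothionein promoter; potency is the fitted concentration of half-maximal effect; nearly all actives have a fitted effect of over 50% in size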
TrxR1 substrate – rat thioredoxin reductase 1 substrate activity | O89049 | purified TrxR1 substrate turnover, NADPH consumption readout | Potency, µM (doses to about 114 µM), inactives show top-dose activity change, negative = substrate turnover | 390,000 tested, 0.01% active | AID 588456; note: potency is the fitted concentration of half-maximal effect; nearly all actives have a fitted effect of over 50% in size
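Rat TrxR1, dispensed at 90 nM, was prereduced with 400 uM NADPH (final) for 5 min at ~22 deg C, then incubated with compound 15 min before 400 uM selenite. A first-read NADPH fluorescence drop versus no-compound background flagged substrates.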
GALK inh – inhibitors of human galactokinase; AID 1868; P51570; Purified GALK, Kinase-Glo residual ATP luminescence; Potency, µM (series often up to 57.5 µM), without a hit: at the top dose activity change, negative = inhibition, most hits filed as inhibitors; 270,000 tested, 0.007% active; note: potency is the fitted concentration of half-maximal effect
Target sequence (P51570 whole entry, looked up): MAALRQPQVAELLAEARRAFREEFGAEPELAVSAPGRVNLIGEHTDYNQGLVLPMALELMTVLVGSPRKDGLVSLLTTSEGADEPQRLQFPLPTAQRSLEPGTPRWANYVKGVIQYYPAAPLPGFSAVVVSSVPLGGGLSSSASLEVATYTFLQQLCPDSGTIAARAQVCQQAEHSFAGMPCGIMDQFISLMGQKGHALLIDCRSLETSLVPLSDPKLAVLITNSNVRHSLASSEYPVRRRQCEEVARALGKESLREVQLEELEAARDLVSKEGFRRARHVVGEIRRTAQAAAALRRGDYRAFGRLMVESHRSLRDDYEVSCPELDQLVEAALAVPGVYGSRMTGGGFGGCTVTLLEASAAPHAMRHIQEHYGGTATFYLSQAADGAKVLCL
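GALK at 5 nM final was combined with compound, 35 uM ATP and 100 uM galactose in HEPES pH8.0 with MgCl2 and DTT. The reaction ran one hour at room temperature before luminescent ATP detection.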
TrxR1 inh – blocks rat thioredoxin reductase 1 | O89049 | recombinant rTrxR1, NADPH fluorescence consumption, selenite substrate | Potency, µM (series often up to 114 µM), without a hit: at the top dose activity change, negative = inhibition, hits mostly inhibitors | 390,000 tested, 1% active | AID 588453; note: potency is the fitted concentration of half-maximal effect; nearly all actives have a fitted effect of over 65% in size
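Rat TrxR1 (90 nM in the dispensed reagent) was pre-reduced with 400 uM NADPH for 5 min at room temperature, then incubated with compound for 15 min. After 400 uM selenite was added, NADPH fluorescence (Ex 340/Em 450 nm) was followed for 8 min.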
An asterisk follows results filed as active; ? = inconclusive; . = no result shown; [ ] = another dose, or the depositor's remark. Only some compounds are listed: those with a hit (about 5.9% of all), similar ones and a draw of the others. Unless noted, calls come from the whole dose curve; as a rule, active = well fitted curve in the direction sought with a large enough effect; inconclusive = small, poorly fitted or top-dose-only effect, or another doubt; inactive = no such curve, though single readings can be large; an effect the other way counts as inactive or inconclusive. % is set by controls: 0 for no effect and ±100 for the full control effect.

SMILES	RORg inh	Coupling enz	Gal4-VP16 FLuc	TrxR1 substrate	GALK inh	TrxR1 inh
CCN(CC(=O)NCc1ccncc1)S(=O)(=O)c1cc(Cl)ccc1Cl	0%	3	?	-4%[57.1 µM]	1%	1%[57.1 µM]
COc1cc(NC(=O)c2cc3ccccc3cc2O)c(OC)cc1Cl	?	-7	-80%	20%	-2%	25%
N#CC1=C(N)N2C(=C(C#N)C1c1cccc(Br)c1)Nc1ccccc12 (stereo unspecified)	?	2	13µM*	2%[57.1 µM]	-3%	3%[57.1 µM]
COC(=O)c1cc(NC(=O)CN2C(=O)CSC2=O)ccc1Cl	?	1	5%	-2%	6%	15%
N#CC1=C(N)Oc2n[nH]c(-c3cccnc3)c2C1c1ccc([N+](=O)[O-])o1 (stereo unspecified)	6.3µM*	1	?	-6%	11%	?
CC(=O)Nc1nc(-c2ccc([N+](=O)[O-])cc2)cs1	?	0	-3%	0%	0%	13%
O=c1oc(/C=C/c2ccccc2)nc2sc3c(c12)CCC3	23%	-2	14%	0%	-2%	-4%
O=c1cc(-c2cccc(O)c2)oc2c(O)c(O)ccc12	-24%	-6	6%	.	.	.
COc1cccc2cc(C(=O)C3=C(O)C(=O)N(c4cc(C)on4)C3c3cccs3)oc12 (stereo unspecified)	?	6	-12%	-17%	-12%	50µM*
Cc1ccn2c(-c3csc(NCc4ccccc4)n3)c(C)nc2c1	14µM*	-20	?	7%	0%	18%
O=C(CCN1CCOCC1)Nc1ccc(F)cc1	-31%	0	-3%	19%	0%	38%
NC(=O)c1ccccc1NC(=O)CN1c2ccccc2S(=O)(=O)c2ccccc21	.	.	.	-7%[57.1 µM]	.	-2%[57.1 µM]
CCNC(=S)N/N=C/c1cc(C)n(-c2ccc(Cl)cc2)c1C	1.4µM*	1	5µM*	5%[57.1 µM]	7%	15%[57.1 µM]
NC(=O)CNC(=O)[C@@H]1CC2(CC(c3ccc(Cl)cc3)=NO2)CN1C(=O)c1ccccc1 (stereo partly specified)	2%	-3	6%	7%[57.1 µM]	.	10%[57.1 µM]
Cc1ccc2c(c1)/C(=N/OS(=O)(=O)c1ccccc1)CCS2	.	.	.	-7%	.	-25%
CSc1cccc(NC(=O)/C=C/c2ccco2)c1	30%	-6	?	-9%[57.1 µM]	3%	14µM*
COc1ccc(OC)c(NC(=O)c2nc(S(=O)(=O)Cc3ccccc3)ncc2Cl)c1	5µM*	.	?	-1%	-1%	3.5µM*
S=c1[nH]nc(-c2cc3c(s2)-c2ccccc2CC3)o1	5µM*	9	10µM*	307%[57.1 µM]	-7%	-7%[57.1 µM]
COc1ccc(C(=O)c2sc(Nc3ccccc3F)nc2N)cc1	-17%	1	-5%	-10%	3%	1%
CCOC(=O)c1c(C)[nH]c(C(=O)Cn2nnc(-c3ccc(Cl)cc3)n2)c1C	-9%	5	-26%	5%	2%	20%
O=C(Nc1nc2ccccc2n1CCN1CCOCC1)c1cn(-c2ccccc2)nc1-c1ccccc1	0.63µM*	4	1.1µM*	11%[57.1 µM]	3%	18%[57.1 µM]
CCS(=O)(=O)c1nc2ccccc2n1CC(=O)N1CCCCC1	-1%	3	-12%	5%[57.1 µM]	1%	-1%[57.1 µM]
Cc1onc(-c2c(F)cccc2Cl)c1C(=O)Nc1cccc2nsnc12	0%	4	0%	21%[57.1 µM]	1%	40%[57.1 µM]
O=C1c2cccc3cccc(c23)C(=O)N1CCN1CCN(CC(O)COc2ccc3ccccc3c2)CC1 (stereo unspecified)	?	4	11µM*	-14%	2%	-8%
CCN(c1ccccc1)S(=O)(=O)c1ccc(OC)c(NC(=O)c2cc(Cl)ccn2)c1	.	.	.	8%	.	-22%

Bioassay records: PubChem, National Center for Advancing Translational Sciences (NCATS)
